Results published in PubChem BioAssay (Tox21).
Inconclusive results are not listed. The source made the active and inactive calls. The call rests on the fitted dose curve; in most records, active means well fitted cell-killing curve with a large enough effect in the repeat runs; inconclusive means weak or mixed curves, or effect the other way; inactive means flat fitted curve, though single readings scatter.

assay: cAMP Responsive Elements (CRE) small molecule antagonists, cell-based qHTS assay: qHTS cell viability counter screen (AID 2060913); conditions: CRE-bla HEK293T viability, CellTiter-Glo luminescence, 5 h; series mostly up to 92.4 µM; viability change, negative = cytotoxic: at the top concentration; further: nearly all actives have a fitted effect of over 40% in size
Method in brief: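 Cytotoxicity counter screen multiplexed with the CRE-bla antagonist read: HEK293T cells in DMEM with dialyzed FBS and 25 mM HEPES were treated 3 hrs under 0.25 uM final NKH477, then viability measured by CellTiter-Glo luminescence.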
On the % scale 0 is the no-effect control and ±100 the full control effect.

SMILES	Potency	viability change, negative = cytotoxic
Nc1ccc(O)c(N)c1	inactive	
CC1(N)CCC(C(C)(C)N)CC1 (configuration not stated)		8.98% (inactive)
CCCN1CCCC[C@H]1C(=O)Nc1c(C)cccc1C		2.77% [at 42.5 µM] (inactive)
CCCCC(CC)CN (configuration not stated)		1.02% (inactive)
CC(C)OC=O	inactive	
Cc1cc(O)c(C(C)C)cc1Cl		-11.5% [at 42.5 µM] (inactive)
CCC(C)COC(=O)CC(C)C (configuration not stated)		-1.85% (inactive)
Cc1ccc(-c2ccccc2C#N)cc1		3.99% [at 42.5 µM] (inactive)
CCCC(=O)O	inactive	
CC(=O)CC(C)(C)C1CCCCC1		-13.8% (inactive)
CC1OC(=O)C(C)OC1=O (configuration not stated)		3.4% (inactive)
CS(=O)(=O)c1ccc([C@@H](C[C@H]2CCC(=O)C2)C(=O)Nc2cnccn2)cc1Cl		-3.24% (inactive)
O=C(O)Cc1ccc2c(c1)C(=O)c1ccccc1CO2		0% [at 42.5 µM] (inactive)
CCC1(CO)COCOC1		3.25% (inactive)
COP(=O)(O)OP(=O)(O)OC		-0.227% (inactive)
COC(C)(C)CCO		7.54% (inactive)
CCOC(=O)C1=NN(c2ccccc2)C(=O)C1		0.0777% (inactive)
Cc1cccc(N)n1		0.808% (inactive)
Cc1nnc(NS(=O)(=O)c2ccc(N)cc2)s1	inactive	
N[C@@H](CCC(=O)O)C(=O)O		-0.435% (inactive)
C=C/C=C/C=C/CCCCC		-0.548% [at 18.9 µM] (inactive)
CCCCCCCCCCCCS(=O)(=O)Cl		11.7% [at 18.9 µM] (inactive)
CCCCCCCC/C=C\CCCCCCCC(=O)OC[C@@H](O)[C@H]1OC[C@H](O)[C@H]1O		-0.788% (inactive)
c1ccc(-c2ccc(C(c3ccccc3)n3ccnc3)cc2)cc1 (configuration not stated)		-5.27% [at 42.5 µM] (inactive)
O=C(O)C[C@H](NC(=O)OCc1ccccc1)C(=O)O		1.49% (inactive)
O=C1NC(=O)c2cc([N+](=O)[O-])ccc21		3.74% (inactive)
Cc1cccc(C)c1NC(=O)c1ccccc1C(=O)O		-1.26% [at 42.5 µM] (inactive)
